Measured values: PubChem BioAssay (NCI)
The panel holds about 83,000 compounds, 20% with a hit somewhere; the sample as a whole holds those more often.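 Cell lines were cultured in 96-well plates, exposed to a single compound concentration, and assessed for percent growth 48 hours later.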 Unmarked numbers belong to inactive results. Activity calls are given as the source filed them. Rule for the calls: active = growth percent below 10; inactive = the rest.

system: HL-60(TB) leukemia; test: NCI-60 one-dose screen, 48 h (100 = growth as untreated, 0 = no growth, -100 = all killed); conditions: 10 µM unless noted

Row | Compound | growth
1 | O=c1[nH]c(-c2ccccc2)nc(CN2CCCCC2)c1O | 84.4%
2 | CN1CCN(c2ccc(NC3=CC(=O)c4ncncc4C3=O)cc2)CC1 | -32.1% (active)
3 | Cn1cnc([N+](=O)[O-])c1/C=C1\Oc2ccc(Br)cc2C1=O | 75.5%
4 | CC(C)(O)c1cn(CCCCN2C(=O)C(=O)c3ccccc32)nn1 | 97.8%
5 | CCCCC(CCCC)(S(=O)(=O)CC)S(=O)(=O)CC | 94.7%
6 | O=C(N/N=C/c1ccc(Cl)cc1)c1[nH]c2ccc(Cl)cc2c1-c1ccccc1 | 13%
7 | COc1cc2c(cc1OC)C(=O)/C(=C/c1cc(-c3ccc4c(c3)OCO4)n[nH]1)C2 | -43.8% (active)
8 | CO[C@H]1CC(O[C@@H]2/C(C)=C/C[C@@H]3C[C@@H](C[C@]4(C=C[C@H](C)[C@@H](C5CCCCC5)O4)O3)OC(=O)[C@@H]3C=C(C)[C@@H](O)[C@H]4OC/C(=C\C=C\[C@@H]2C)[C@]43O)O[C@@H](C)C1O[C@H]1C[C@H](OC)[C@@H](O)[C@H](C)O1 (stereo partly drawn) | -50.5% (active)
9 | COc1cccc(Nc2nccc(Nc3ccc4[nH]ncc4c3)n2)c1 | -62.3% (active)
10 | Fc1ccc2[nH]cc(SSc3c[nH]c4ccc(F)cc34)c2c1 | -32.3% (active)
11 | N#Cc1cccc(-c2nc3ccccn3c2NCCN2CCOCC2)c1 | 101%
12 | COc1ccc(CCN2CCC(CN(C)Cc3cnn(-c4ccccc4)c3)CC2)cc1 | 6.41% (active)
13 | O=C1NC(=O)/C(=C\c2ccccc2)C2=C1CCCC2 | -33.3% (active)
